High-throughput results from PubChem BioAssay.
ATXN2 expr inh: reduces ATXN2 reporter expression in HEK-293 cells | HEK-293 ATXN2-luciferase reporter, luminescence, 24 h | Potency, µM (doses to about 57 µM), actives largely listed as inhibitors | 360,000 tested, 0.72% active; also: nearly all actives have a fitted effect of over 55% in size
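ATXN2-luciferase reporter cells (luciferase flanked by upstream and downstream ATXN2 gene portions) were treated 24 h at 37 °C with compounds at up to 57 uM. SteadyGlo luminescence gave expression; GF-AFC fluorescence gave viability.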
HepG2 tox: counter-screen for TGF-b inhibitors: cytotoxicity in HepG2 cells; 410,000 tested, 0.76% active; Potency, µM (doses to about 46.1 µM), most hits filed as cytotoxic; HepG2 CAGA-GFP viability, ATP luminescence, 18 h
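CellTiter-Glo luminescence gave cytotoxicity after 18 hours at 37 degrees C. The cells were HepG2 CAGA-GFP in 1% FBS DMEM, stimulated with 500 pg/mL TGF-beta after compound addition. %Activity was normalised to no-cell wells (complete cell-killing) and DMSO (no toxicity), and curves were fitted and classified.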
ATXN viability: cell viability loss in ATXN counter-screen; AID 651635; 400,000 tested, 0.49% active; S2 cells (HEK-293 line with an ATXN2-luciferase reporter) viability, CellTiter-Fluor protease fluorescence, 24 h; Potency, µM (top dose mostly 56.7 µM), most hits filed as cytotoxic; also: nearly all actives have a fitted effect of over 40% in size
Giardia kill: kills Giardia lamblia; Giardia lamblia trophozoite viability; AID 540267; 340,000 tested, 0.15% active; activity change, % at 7.66 µM, hits read low; in the data active = activity change below about -80%; inconclusive = between about -30% and that limit;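 also: parasites exposed to compound for two days anaerobically before the ATP read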
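Anaerobic 48 hrs incubation at 37 deg C of 100 trophozoites/well with test compounds; ATPLite 1-Step luminescence, 15-30 min RT, reports cellular ATP as viability.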
uPA generation: cell surface uPA generation inhibition. cell surface uPA generation assay, qHTS. Potency, µM (highest dose often 38.3 µM), usual class: inhibitors. 330,000 tested, 0.31% active. AID 540303; active = well fitted inhibition curve with a large enough effect; inconclusive = small, poorly fitted or top-dose-only effect; inactive = no such curve, though single readings can be large or run the other way; tested in mouse RAW 264.7 cells; also: nearly all actives have a fitted effect of over 55% in size
TGFb SMAD3 inh: TGF-b pathway inhibition | HepG2 CAGA-GFP TGF-b/SMAD3 reporter, GFP fluorescence, 18 h; TGF-beta stimulated, 500 pg/mL final | Potency, µM (titrated, usually from 46.1 µM), hits mostly inhibitors | 410,000 tested, 1.2% active; also: nearly all actives have a fitted effect of over 65% in size
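TGF-beta reporter screen: HEPG2 CAGA-GFP, 1% FBS, 500 pg/mL TGF-beta final, 18 h; per-cell GFP summed per well; curves fitted and categorized by class.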
Hits are given with their value; i = inactive; ? = inconclusive; nt = no result given; ! = not active in a repeat. Shown are actives, neighbours in structure and some others; about 2.6% of the full set was active somewhere. Unless noted, calls follow the shape of the dose curve; as a rule, active = well fitted curve in the direction sought with a large enough effect; inconclusive = small, poorly fitted or top-dose-only effect, or another doubt; inactive = no such curve, though single readings can be large; an effect the other way counts as inactive or inconclusive.

SMILES | ATXN2 expr inh | HepG2 tox | ATXN viability | Giardia kill | uPA generation | TGFb SMAD3 inh
Cc1ccc(C(=O)Cn2c(=N)n(CCN3CCOCC3)c3ccccc32)cc1 | i | i | i | i | i | i
Cc1cccnc1C(NC(=O)C1CCN(Cc2cn(C)c3ccccc23)CC1)c1ccc(Cl)cc1 (stereo not given) | ? | 8.91µM | ? | nt | nt | ?
Cn1c(N/N=C/c2c[nH]c3ccccc23)nc2ccccc21 | i | i | ? | i | i | ?
Cc1cccc(C)c1NS(=O)(=O)c1ccc(NC(=O)c2ccc(Cl)c([N+](=O)[O-])c2)cc1 | nt | 17.8µM | 25.1µM | i | ? | ?
O=[N+]([O-])c1nn(-c2ccc(Cl)cc2)n(O)c1=NCc1ccncc1 | nt | i | ? | ? | 12.6µM | ?
COc1cc(NC(=O)c2ccnc(N)c2)cc(C(=O)Nc2cccc(C(F)(F)F)c2)c1 | i | i | i | i | i | i
CCOc1cc(-c2ccc(OC(=O)c3ccc(C)cc3)c(OC)c2)cc(=O)c2c(C)oc(C)c12 | nt | i | nt | nt | nt | ?
COc1ccc(Cl)cc1NC(=O)CSc1nc(-c2ccco2)cc(C(F)(F)F)n1 | nt | i | nt | nt | nt | ?
O=C(COc1ccccc1Cl)N1CCc2ccccc21 | i | i | i | i | i | i
CCn1nnc2c(N3CCCC3)ncnc21 | nt | nt | nt | i | nt | nt
COc1ccc(C(=O)Nc2ccccc2C(=O)NCc2cccnc2)cc1OC | i | i | ? | i | i | i
CCOc1ccc(/C=C2\SC(=S)N(CCCC(=O)NCCCN3CCOCC3)C2=O)cc1 | 8.9µM | i | ? | i | i | ?
CCC1Oc2ccc(C)cc2N(CC(=O)N(Cc2ccc(C)o2)C2CC(C)(C)NC(C)(C)C2)C1=O (stereo not given) | ? | 13µM | ? | i | i | ?
COc1cccc(/C=C/c2ccnc3ccccc23)c1OC | nt | i | nt | nt | nt | ?
CCN1CCCC1CNC(=O)c1cnn(-c2ncc(C)c(-c3ccc(F)cc3)n2)c1C(C)C (stereo not given) | nt | nt | i | nt | nt | nt
O=C(c1ccc([N+](=O)[O-])o1)N1CCOCC1 | i | i | i | ? | i | i
CN(Cc1ccon1)C(=O)c1cnn(-c2nccc(-c3ccc4c(c3)OCO4)n2)c1C1CC1 | nt | nt | i | nt | nt | nt
Cc1cccc2c(=O)[nH]c3c(-c4nc(-c5ccc(Cl)cc5)cs4)c(O)cn3c12 | nt | i | nt | nt | nt | i
CC(C)C[C@@H](N)[C@H](O)C(=O)N[C@H](C(=O)N[C@H](C(=O)N[C@@H](CC(=O)O)C(=O)O)C(C)C)C(C)C | i | nt | nt | nt | nt | nt
Cc1cc(C(=O)Nc2ccccc2-c2nc(CNC(=O)c3ccccc3Cl)c(C)o2)c(C)o1 | nt | nt | i | nt | nt | nt
Nc1ccc(/C=C/c2ccnc3ccccc23)cc1[N+](=O)[O-] | nt | i | nt | nt | nt | i
Cc1ccc(Cl)cc1NC1=C/C(=N\S(=O)(=O)c2cccs2)c2ccccc2C1=O | 2.8µM | 3.5µM! | 11µM | i | i | 4µM
O=C1/C(=N\S(=O)(=O)c2cccs2)C([n+]2ccccc2)=C([O-])c2ccccc21 | nt | i | 11.2µM | i | i | 2µM
C/C(=N\N1C(=O)c2ccccc2NC1c1ccco1)c1ccccc1O (stereo not given) | nt | i | nt | i | 7.9µM | ?
COc1ccc(/C=C2\C(=O)N(c3c(Cl)cc(Cl)cc3Cl)N=C2NC(=O)c2cccc([N+](=O)[O-])c2)cc1 | 31.6µM | i | nt | i | i | i
SMILES | ATXN2 expr inh | HepG2 tox | ATXN viability | Giardia kill | uPA generation | TGFb SMAD3 inh
COc1ccc(-c2csc(NC(=O)c3ccco3)n2)cc1 | i | i | i | i | i | i
O=C(NCC1CCC2(CCN(Cc3cccc4ncccc34)CC2)O1)c1ccccc1 (stereo not given) | nt | nt | i | nt | nt | nt
COc1ccc(CC2(CO)CCN(Cc3ccc(OC(F)(F)F)cc3)CC2)cc1 | ? | 20µM | ? | i | i | 14µM
COCCN=C1N[C@@H](c2ccccc2)C(C(=O)OC)=C(C)N1Cc1ccccc1 | i | i | i | i | i | i
Nc1ccc(-c2cnc(N)c(C(=O)c3cccnc3)n2)cn1 | ? | i | ? | i | ? | 7.94µM
COc1cc(NC(=O)CN2C(=O)COc3ccc(S(=O)(=O)NC4CCCC4)cc32)cc(OC)c1 | i | i | i | nt | nt | i
Nc1cccc[n+]1C(c1ccnc2ccccc12)[n+]1ccccc1N | nt | i | nt | nt | nt | ?
COc1ccc(CC(N)c2csc(NC(=O)C(c3ccccc3)c3ccccc3)n2)cc1 (stereo not given) | ? | 11.2µM | ? | nt | nt | ?
O=C(c1c[nH]c2ccccc12)C(Cl)c1ccccc1 (stereo not given) | nt | i | ? | i | 6.31µM | ?
CC[N+](CC)(CC)c1ccc(/C=C/c2ccc3ccccc3n2)cc1 | nt | 10µM | nt | nt | nt | 6.31µM
COc1ccc(Br)cc1CNc1ccc(O)cc1 | i | 12.6µM | i | i | i | ?
CC1Sc2ccccc2N(Cc2ccccc2)C1=O (stereo not given) | i | i | i | nt | nt | i
O=C1Nc2cc(C(=O)NCCCN3CCCC3)ccc2S/C1=C\c1ccccc1 | nt | 15.8µM | ? | i | i | ?
O=C1[C@H](Cc2ccccc2)NCC=CC[C@@H](c2ccc(Cl)cc2)N1Cc1ccc(Cl)cc1 | ? | i | nt | i | ? | ?
COc1ccc(CN2CCOc3c(cc(-c4cccc(OC)n4)cc3OC)C2)c(O)c1 | nt | nt | i | nt | nt | nt
Cc1ccc(NC(=O)C2CCN(C(=O)c3cnn(-c4ccccc4)c3-n3cccc3)CC2)cc1 | i | i | i | nt | nt | 11µM
Nc1ccc2nc(-c3ccc(N)c(Cl)c3)[nH]c2c1 | i | i | ? | i | i | ?
CCCCCCCCCC[n+]1cccc2cc(Br)ccc21 | nt | i | nt | nt | nt | ?
O=C(c1ccc([N+](=O)[O-])o1)N1CCc2ccccc2C1 | nt | i | i | -86.0 | 7.08µM | ?
Oc1cc(NCCc2cccnc2)cc2cccnc12 | 40µM | 11µM | ? | i | ? | ?
O=C(NC1CC1)c1ccc(-c2nc3ccccc3s2)s1 | ? | i | i | -100 | i | i
Cc1ccsc1/C=N/NC(=O)c1ccc2nc[nH]c2c1 | i | i | i | i | i | i
Cc1nc(SCC(=O)N2CCCCCC2)c2c(=O)n(C)c(=O)n(CC(C)C)c2n1 | nt | i | i | i | i | 15.8µM
CC(NC(=O)c1ccc([N+](=O)[O-])o1)C12CC3CC(CC(C3)C1)C2 (stereo not given) | i | i | i | -86.5 | i | 11.2µM
